Source: PubChem BioAssay (NCI)
The panel holds about 79,000 compounds, 15% with a hit somewhere; the sample as a whole holds those more often. Calls of active or inactive are those of the source. Rule as the data show it: active = growth inhibition above about 70%; inactive = the rest.

Legend:
[1] = NCI Yeast Anticancer Drug Screen. Data for the rad50 strain (AID 155);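 also: 0% = growth of vehicle-only cultures of the same strain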; settings: S. cerevisiae rad50 strain growth inhibition; at 50.0 µM; hits give high values
Summary of the method: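 Cells are treated with compound, grown, and their growth is then scored against vehicle-only cultures of the same repair-deficient yeast strain.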

[2] = NCI Yeast Anticancer Drug Screen. Data for the mec2-1 strain (AID 157); settings: S. cerevisiae mec2-1 strain, at 50.0 µM, hits give high values
Summary of the method: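 Readout is yeast growth inhibition, normalised to vehicle-treated controls, in the mec2-1 strain exposed to compound.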

[3] = NCI Yeast Anticancer Drug Screen. Data for the sgs1 mgt1 strain (AID 161);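 also: 0% = growth of cultures given vehicle only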; settings: S. cerevisiae sgs1 mgt1 strain, at 50.0 µM, hits give high values
Summary of the method: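 Growth of a repair-deficient yeast mutant was monitored after compound treatment and expressed as inhibition relative to vehicle-treated cultures.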

[4] = NCI Yeast Anticancer Drug Screen. Data for the cln2 rad14 strain (AID 165);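 also: 0% = growth equal to vehicle treated cultures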; settings: S. cerevisiae cln2 rad14 strain, at 50.0 µM, hits give high values
Summary of the method: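 Relative to vehicle controls, growth inhibition of compound-treated cln2 rad14 yeast was recorded.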

[5] = NCI Yeast Anticancer Drug Screen. Data for the bub3 strain (AID 167); settings: S. cerevisiae bub3 mutant strain, at 50.0 µM, hits give high values
Summary of the method: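 Part of a panel of yeast mutants defective in DNA damage repair or cell cycle regulation. Each strain is grown with compound, and inhibition is calculated relative to solvent-treated cultures.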

[6] = NCI Yeast Anticancer Drug Screen. Data for the mlh1 rad18 strain (AID 175); settings: S. cerevisiae mlh1 rad18 strain growth inhibition; at 50.0 µM; hits give high values
Summary of the method: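 Test agents were incubated with a yeast strain of defined genotype (DNA damage repair defect). Inhibition of growth was derived by comparison with vehicle-exposed cultures.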

Measured: growth inhibition

O=C(O)c1cc(-c2c(Cl)cccc2Cl)nc2cc3ccccc3cc12
inactive: [1] 26% | [2] 15.8% | [3] 28.9% | [4] 21.4% | [5] 36.4% | [6] 26.4%

O=S(=O)(NC1c2ccccc2Oc2ccccc21)c1ccc2ccccc2c1
inactive: [1] 28.4% | [2] 11.1% | [3] 16.6% | [4] 19.1% | [5] 9.65% | [6] 39.7%

Nc1nc(-c2ccccc2)cc(-c2ccc(F)cc2)c1-c1ccc(Cl)cc1
inactive: [1] 16.9% | [2] -9.2% | [3] 20.4% | [4] 24.6% | [5] -0.95% | [6] -73.5%

O=C1OC(=O)c2c1cccc2[N+](=O)[O-]
inactive: [1] -7.55% | [2] 0% | [3] -2.6% | [4] -14.4% | [5] -5.2% | [6] 2.7%

N=C(N)SCc1cccc(-c2nc3ccccc3c(=O)o2)c1
inactive: [1] 22.2% | [2] 17.4% | [3] 7.9% | [4] 5.95% | [5] 20.8% | [6] 16.9%

Cc1ccc2c(c1)SCc1c-2[nH]c2ccccc12
active: [1] 93.2% | [2] 95.3% | [3] 95.3% | [4] 88.9% | [5] 91.8% | [6] 92.8%

C/C(=N/NC(=O)C(N)=O)C(CC(C(=O)Nc1ccccc1C)/C(C)=N\NC(=O)C(N)=O)C(=O)Nc1ccccc1C (stereo unspecified)
inactive: [1] 0.75% | [2] -0.6% | [3] -8.1% | [4] -12.2% | [5] 8.05% | [6] -12.6%

O=C(NC1C=Nc2ccc(Cl)cc2NC1=O)c1ccc(Cl)cc1 (stereo unspecified)
inactive: [1] 18% | [2] 20.9% | [3] 31.4% | [4] 23.6% | [5] 6.95% | [6] 31.6%

CC(=O)NCCCCCC(=O)N(C)C
inactive: [1] -32.6% | [2] -8.45% | [3] -16.8% | [4] -17.6% | [5] -3.3% | [6] -5.35%

C/C=C1\CN2CCc3c([nH]c4ccccc34)C2CC1CC(=O)N(C)C (stereo unspecified)
inactive: [1] 0.9% | [2] -7.75% | [3] -20.6% | [4] -1% | [5] 1.6% | [6] -5.95%

COc1ccc(C(C)S(=O)(=O)c2ccccc2)cc1OC (stereo unspecified)
inactive: [1] 6.2% | [2] 8.8% | [3] -2.9% | [4] -5.9% | [5] 6.1% | [6] 5.5%

CNC(=O)N(C)C(=O)c1ccncc1C(=O)N(C(=O)NC1CCCCC1)C1CCCCC1
inactive: [1] 32.6% | [2] 2.2% | [3] 7.15% | [4] 20.8% | [5] -3.95% | [6] 1.65%

FC(F)(F)c1cc(C2SCc3nc4ccccc4n32)cc(C(F)(F)F)c1 (stereo unspecified)
inactive: [1] -5.25% | [2] -23% | [3] -7.9% | [4] 6.95% | [5] -4.35% | [6] -17.4%

O=C(/C=C/c1ccccc1)/C=N/N1C(=S)N(c2ccccc2)C(=Nc2ccccc2)C1=Nc1ccccc1
inactive: [1] -7.4% | [2] -15.8% | [3] -12.9% | [4] -20.2% | [5] -20.1% | [6] -21.6%

O=C(NCCS(=O)(=O)N1C(=O)C2CCCN2C(=O)[C@@H]1Cc1ccccc1)OCc1ccccc1 (stereo partly specified)
inactive: [1] -4.35% | [2] -0.55% | [3] -4.35% | [4] 19.4% | [5] 5.8% | [6] 26.1%

CN(C)C(=O)C1C2CCCC(CC2)C1C(=O)N(C)C (stereo unspecified)
inactive: [1] 13.7% | [2] 19.6% | [3] 21.2% | [4] 20.5% | [5] 18% | [6] 20.2%

CC(C)(C)c1ccc(Oc2nc(Oc3ccc(C(C)(C)C)cc3)nc(Oc3ccc(C(C)(C)C)cc3)n2)cc1
inactive: [1] 19.6% | [2] 10.8% | [3] 10.6% | [4] 3.8% | [5] -1.85% | [6] 11.2%

O=C1C=CC2(CCC23C=CC(=O)O3)O1 (stereo unspecified)
inactive: [1] 13% | [2] 1.95% | [3] 11% | [4] 4.2% | [5] 12.2% | [6] 20.1%

Cc1cc([N+](=O)[O-])ccc1N=Nc1ccc([N+](=O)[O-])cc1C
inactive: [1] -0.6% | [2] -1.9% | [3] 1.2% | [4] -49.1% | [5] 5.4% | [6] -8.65%

Cc1cc(N(CCC#N)CCC#N)ccc1/C=C1N=C(/C=C/c2ccccc2)N(c2ccc(S(N)(=O)=O)cc2)C\1=O
inactive: [1] 0.75% | [2] -0.2% | [3] -18.8% | [4] 0.6% | [5] -21.1% | [6] -3.9%

CN(c1ccccc1)c1ccc([N+](=O)[O-])cc1[N+](=O)[O-]
inactive: [1] 7.4% | [2] -1.3% | [3] -8% | [4] 3.25% | [5] 0.8% | [6] -11.9%

O=C1CC(=O)C(Br)=C1Br
active: [1] 99.5% | [2] 99.5% | [3] 99.5% | [4] 99.3% | [5] 99.4% | [6] 99.5%

O=C1c2cccc3cccc(c23)C1(O)S(=O)(=O)O (stereo unspecified)
inactive: [1] 4.6% | [2] -2.1% | [3] 0.85% | [4] -13.8% | [5] 21.5% | [6] 6.95%

Nc1nc(=O)n(C2CC(O)C(CO)O2)cc1I (stereo unspecified)
inactive: [1] -43.3% | [2] 1% | [3] 7.55% | [4] -17.2% | [5] -0.8% | [6] 11.2%

CCN(CC)CCOC1CCCCC1Cc1ccccn1 (stereo unspecified)
inactive: [1] -1.55% | [2] 14.8% | [3] 8.85% | [4] -25.2% | [5] -3.65% | [6] 5.85%

CC(=O)Oc1cc2c(c3ccccc13)CCC2=O
inactive: [1] 13.4% | [2] 7.2% | [3] -7.85% | [4] -0.9% | [5] 20.4% | [6] 6.05%

COc1ccc2ccc3ccc(OC)nc3c2n1
inactive: [1] 40% | [2] 40.2% | [3] 36.1% | [4] -7.05% | [5] 30.2% | [6] 16.1%

Cc1cc(S(=O)(=O)Nc2n[nH]c(Nc3ccc(Cl)cc3)n2)c(S)cc1Cl
inactive: [1] -8.1% | [2] -14.9% | [3] 6.7% | [4] 7.05% | [5] 0.35% | [6] 17.4%

N#Cc1cc([N+](=O)[O-])ccc1NC(=O)C(=O)Nn1c(=S)[nH]c2ccccc2c1=O
inactive: [1] -2.25% | [2] -2.6% | [3] -34.5% | [4] 14.6% | [5] 10.3% | [6] 5.9%

O=S(=O)(OCC1CC2C=CC1C2)c1ccc(Br)cc1 (stereo unspecified)
inactive: [1] -15.6% | [2] 7.45% | [3] -3.7% | [4] 6.85% | [5] 54.9% | [6] 3.65%

CC(CCc1ccccc1)NC(=O)c1ccccc1 (stereo unspecified)
inactive: [1] 5% | [2] -40.1% | [3] -1.45% | [4] 11.2% | [5] 10.7% | [6] -16.6%

CCC1(CC)C(=O)OC(=O)C1(CC)CC
inactive: [1] -6.05% | [2] 6.7% | [3] 2.8% | [4] -8.2% | [5] -10.9% | [6] -10.4%

CC(C)NCC(=O)CCCBr
inactive: [1] -5.15% | [2] 0.85% | [3] -3.8% | [4] -23.1% | [5] 5.45% | [6] 10.8%

COC(=O)Nn1cc(C(C(C)=O)C(C)=O)c(C(C)=O)c1C
inactive: [1] -6.9% | [2] -0.15% | [3] 7.9% | [4] -35.6% | [5] -0.05% | [6] 17.9%

O=C(/C=C/c1ccccc1)NC(=S)Nc1ccc(F)c([N+](=O)[O-])c1
inactive: [1] 7.6% | [2] 6.05% | [3] 7.85% | [4] 12.7% | [5] 21.6% | [6] 12.2%

COc1cc2c(cc1O)CN1Cc3cc(O)c(OC)cc3C2C1
inactive: [1] -4.95% | [2] 2.35% | [3] -9.1% | [4] -20.9% | [5] -10% | [6] 13.3%

COc1cccc(CSCC(=O)O)c1
inactive: [1] -9.3% | [2] -26.5% | [3] -44.2% | [4] 7.25% | [5] -17.6% | [6] -1.6%

c1ccc2c(C3=NCCO3)cccc2c1
inactive: [1] 11.7% | [2] 9.7% | [3] 8.3% | [4] -34.6% | [5] 4% | [6] 11.8%

O=[N+]([O-])c1ccc(-c2ccccc2)c([N+](=O)[O-])c1
inactive: [1] -3.05% | [2] 0.35% | [3] -29.8% | [4] -31.9% | [5] 1.5% | [6] 17.6%

Cc1nc(/C=C2\C(=O)C=Cc3ccccc32)c(O)o1
inactive: [1] 7.85% | [2] -6.3% | [3] 8.35% | [4] -63% | [5] 16% | [6] 0.3%

NC1(C(=O)O)CCCC1C(=O)O (stereo unspecified)
inactive: [1] -8.7% | [2] -26.6% | [3] -23.1% | [4] 15.9% | [5] -6.3% | [6] -2.75%
